KB-V1 cytotox = KB-V1 MDR subline cytotoxicity | KB-V1 MDR cells viability, CellTiter-Glo, 72 h | Potency, µM (series often up to 46.1 µM), usual class: cytotoxic | hit rate 3.4% among 400,000; also: nearly all actives have a fitted effect of over 60% in size
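Potencies derive from concentration-effect curves fitted to normalized luminescence (CellTiter-Glo) of KB-V1 cells treated for 72 h at 37 degrees C in phenol-red-free DMEM containing 10% FBS.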
HT1080 IDH1KD tx = toxicity to HT-1080 IDH1 knockdown cells (counter line); HT-1080 IDH1 knockdown viability, ATP luminescence, 48 h; Potency, µM (top dose mostly 46.1 µM), usual class: cytotoxic; hit rate 2% among 360,000; AID 686971
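Luminescent ATP read-out (CellTiter-Glo, 10 min at room temperature) after 48 h compound exposure at 37 °C gave viability of IDH1-knockdown HT-1080 cells. Activity was normalised to DMSO and cell-free wells, then fitted as concentration-response curves.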
MCF10A rereplic = DNA re-replication induction in MCF 10a cells | MCF 10A DNA re-replication, Hoechst nuclear intensity, 48 h | Potency, µM (highest dose often 46.1 µM), actives largely listed as activators | hit rate 2.9% among 350,000; also: nearly all actives have a fitted effect of over 50% in size
KB-3-1 cytotox = KB-3-1 parental cell cytotoxicity. AID 1347075. KB-3-1 viability, CellTiter-Glo ATP luminescence, 72 h. Potency, µM (doses to about 46.1 µM), actives largely listed as cytotoxic. hit rate 1.4% among 400,000; also: nearly all actives have a fitted effect of over 60% in size
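KB-3-1 cells, DMEM (no phenol red) + 10% FBS; compound by pin transfer, 72 h, 37 °C. Readout: CellTiter-Glo luminescence after 10 min. Data normalized, curve-fitted.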
HT1080-NT tox = kills 2HG-producing HT-1080-NT fibrosarcoma cells. HT-1080-NT fibrosarcoma viability, CellTiter-Glo ATP luminescence, 48 h. Potency, µM (doses to about 46.1 µM), actives largely listed as cytotoxic. hit rate 1.6% among 360,000. AID 686970;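 also: NT is the 2HG producing partner of a matched IDH1 knockdown line; nearly all actives have a fitted effect of over 55% in size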
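Luminescent CellTiter-Glo readout after 48 hours of compound exposure at 37 degrees C defined viability of HT-1080-NT cells. Activity was normalized to DMSO wells and cell-free media wells; concentration-response curves were fitted and assigned curve classes.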
SW480 rereplic = DNA re-replication induction in SW480 cells | SW480 DNA re-replication, Hoechst DNA content imaging, 48 h | Potency, µM (highest dose often 46.1 µM), hits mostly activators | hit rate 1.8% among 340,000; also: nearly all actives have a fitted effect of over 55% in size
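First, 250 cells per well were seeded. Next, compound or vehicle (23 nL) was pinned in, plates sat 48 hr at 37 C. Finally Hoechst was added for 40 min before fluorescence scanning.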
Numbers stand for hits; n = inactive; u = inconclusive; x = no result given; [ ] = remark or other dose. Shown are actives, neighbours in structure and some others; about 7.9% of the full set was active somewhere. Calls follow the shape of the dose curve; as a rule, active = well fitted curve in the direction sought with a large enough effect; inconclusive = small, poorly fitted or top-dose-only effect, or another doubt; inactive = no such curve, though single readings can be large; an effect the other way counts as inactive or inconclusive.

SMILES | KB-V1 cytotox | HT1080 IDH1KD tx | MCF10A rereplic | KB-3-1 cytotox | HT1080-NT tox | SW480 rereplic
CC1CCc2sc3ncn4nc(C(=O)NCc5ccco5)nc4c3c2C1 (stereo unspecified) | 6.5µM | n | n | n | n | n
O=C(CN1CCN(S(=O)(=O)c2ccc(Br)cc2)CC1)N/N=C/c1ccc(Br)s1 | 21µM | u | n | n | n | n
C=C1CCC[C@]2(C)C[C@H]3OC(=O)C(CNC(C)CC)[C@H]3CC12 (stereo partly specified) | n | u | u | n | u | n
COc1ccc(C(=O)C(CN2CCCC2)c2ccccc2)cc1 (stereo unspecified) | 7.08µM | 12.6µM | u | 7.08µM | 11.2µM | u
O=C(CN1c2ccccc2S(=O)(=O)c2ccccc21)Nc1ccccc1Cl | n | x | x | n | x | x
O=C(Cc1c(Sc2ccccc2)c2ccccc2n1Cc1ccccc1)NCCO | n | n | 21µM | n | n | n
COc1ccc(/C=N/N2CCN(c3ccccc3OC)CC2)cc1OC | u | n | n | n | n | n
CC(C)OCCCn1c(=NC(=O)c2cccs2)c(C#N)cc2c(=O)n3ccccc3nc21 | u | n | 12µM | n | n | 21µM
Cc1ccc(NC(=O)c2c(C)nc3ccccn23)cc1C | n | n | n | n | n | n
CC1=CN2C(=N)/C(=C/c3ccc([N+](=O)[O-])o3)C(=O)N=C2S1 | n | u | u | n | u | 16µM
C[C@@H]1CCCCO[C@H](CN(C)C(=O)c2ccncc2)[C@H](C)CN([C@@H](C)CO)C(=O)c2cc(NC(=O)c3ccccc3)ccc2O1 | n | n | x | n | n | x
CCOC(=O)CSc1cc(CS(=O)(=O)c2ccccc2)nc(-c2ccccc2)n1 | n | n | n | n | n | n
Cn1nc(C(=O)NNC(=O)COc2ccccc2)c2ccccc2c1=O | n | n | n | n | n | n
COC(=O)c1[nH]c2ccccc2c1NC(=O)CN1CCN(C/C=C/c2ccccc2)CC1 | u | u | n | n | u | n
FC(F)(F)c1cccc(Cn2nnnc2-c2cc(Cl)cc(Cl)c2)c1 | n | n | n | n | n | n
CCOC(=O)c1c(NC(=O)c2cc(-c3ccccc3)on2)sc2c1CCCC2 | n | x | x | n | x | x
COc1ccc(NC(=O)Nc2ccc3c(c2)CCC3)cc1OC | n | n | n | n | n | n
CCCn1c(=N)n(CC(=O)c2ccc(Cl)cc2)c2ccccc21 | u | u | u | u | u | n
COc1ccc(Sc2nnc(Cc3ccccc3)c3ccccc23)cc1 | u | u | 9.2µM | n | n | u
COc1cccc(OC)c1OCCCNC1CCCC1 | n | n | n | n | n | 6.51µM
O=C(Nc1ccccc1N1CCOCC1)c1ccccc1[N+](=O)[O-] | n | n | n[0.0737 µM] | n | n | n
O=C(c1ccccc1)N1CCN(c2ccc([N+](=O)[O-])c(NCc3cccnc3)c2)CC1 | 2.6µM | n | n | u | n | n
CCN(CC)C(=O)c1cccnc1 | x | x | n | x | x | n
COc1ccccc1C(NC(=O)C1CCN(CCOc2ccc(Cl)cc2)CC1)c1ccccn1 (stereo unspecified) | n | u | x | n | u | x
O=C(NC1CCCCC1)NC1C2CC3CC(C2)CC1C3 (stereo unspecified) | n | n | n | n | n | n
SMILES | KB-V1 cytotox | HT1080 IDH1KD tx | MCF10A rereplic | KB-3-1 cytotox | HT1080-NT tox | SW480 rereplic
O=C(/C=C/c1ccco1)NC(=S)Nc1nc(-c2ccc(Cl)cc2)cs1 | u | n | 21µM | u | n | n
O=C(O)COc1ccccc1/C=N/NC(=O)CSc1nc2ccccc2n1Cc1ccccc1Cl | u | n | u | n | n | n
COC(=O)c1ccc2nc(-c3ccc(Cl)cc3)c(CC3CCCCC3)n2c1 | 16µM | n | x | u | n | x
C=CC[C@]12CC=CC(=O)[C@@]1(O)O[C@H](c1ccc(OC)c(OC)c1)[C@H]2C | u | n | 6.5µM | u | n | u
CCCc1cnc2c(c1SCC(=O)N(C)c1ccccc1)c(=O)n(C)c(=O)n2C | n | x | x | n | x | x
CCOC(=O)c1sc2nc(CSc3ccccc3)nc(NCCN(C)C)c2c1C | n | u | u | n | 18µM | u
O=C(CSc1nc2ncc(Br)cc2[nH]1)Nc1ccccc1-c1ccccc1 | u | u | 26µM | n | u | n
Cc1ccc(NC(=O)CN(C)C(=O)COc2ccccc2-c2ccccc2)cc1 | n | u | u | n | u | n
Cc1cc2c(cc1S(=O)(=O)N(C)Cc1ccccc1)OCC(=O)N2 | n | n | n | n | n | n
O=C(Cc1ccccc1)Nc1ccccc1C(=O)N1CCN(c2ccccc2)CC1 | u | n | n | n | n | n
COc1cc(Br)c(CN2C(=O)NC3(CCCCCC3)C2=O)cc1OC | 6.51µM | n | n | n | n | n
OC[C@@H]1CN(Cc2ccc(Cl)cc2)C[C@H](n2cnc3c(N4CCN(c5ccccc5)CC4)ncnc32)O1 | u | 16µM | x | u | 18µM | x
COc1ccc(C(=O)OCc2ccccc2F)cc1S(=O)(=O)N1CCCC1 | 16µM | n | n | n | n | n
COc1cc(CCC(=O)NCc2ccc3c(c2)CCN3C(=O)c2ccc(F)cc2)cc(OC)c1OC | n | x | x | n | x | x
CN1C(=O)C(O)(CC(=O)c2ccccn2)c2cc(Br)ccc21 (stereo unspecified) | 7.3µM | n | u | u | u | u
COc1ccc(-c2oc(NC(=O)CSc3nncn3C)c(C#N)c2-c2ccc(OC)cc2)cc1 | n | 16.4µM | 13µM | u | u | n
CCc1cccc(N2C(=O)CSC23C(=O)N(Cc2ccccc2F)c2ccccc23)c1 (stereo unspecified) | 15µM | x | x | 21µM | x | x
COc1cc(/C=c2\s/c(=C\C(=O)C(C)(C)C)[nH]c2=O)cc(OC)c1OC | u | n | 18µM | n | n | 4.1µM
CCOc1ccc(S(=O)(=O)N/N=C2/CC(c3ccccc3)Oc3ccccc32)cc1 (stereo unspecified) | 18.4µM | n | n | u | n | n
CC(C)CCCCCCCCCCCCC(=O)NCC(=O)NC1C(C)OC(Nc2ncnc3nc[nH]c23)C(O)C1O (stereo unspecified) | u | 0.12µM | n | 0.01µM | 1.8µM | n
O=C(NCc1ccc(F)cc1)C(c1ccccc1)c1ccccc1 | n | n | n | n | n | n
O=C(Oc1cccc2cccnc12)c1cccs1 | 11.6µM | 6.51µM | 5.17µM | u | 14.6µM | u
COc1ccc(-c2cc(C(=O)Nc3c(C)nn(Cc4ccccc4Cl)c3C)no2)cc1 | n | n | 10µM | n | n[9.24 µM] | n
O=C(Cc1ccc(F)cc1)Nc1cccc(-c2cn3c(n2)SCC3)c1 | 18.4µM | n | n | n | n | n
CCCCNC(=O)CCCn1c(=O)c2ccccc2n(CC(=O)Nc2ccccc2OCC)c1=O | n | x | x | n | x | x
